Laboratory results as given in PubChem BioAssay (NCATS).
Inconclusive results are not listed. Active and inactive are the calls of the source. Calls come from the whole dose curve; as a rule, active = well fitted inhibition curve with a large enough effect; inconclusive = small, poorly fitted or top-dose-only effect; inactive = no such curve, though single readings can be large or run the other way.

target: Cytochrome P450 2C19 (Homo sapiens) (UniProt P33261); experiment: qHTS Assay for Inhibitors and Substrates of Cytochrome P450 2C19 (AID 899); details: recombinant CYP2C19, luciferin-H EGE luminescence; series mostly up to 11.4 µM; note: nearly all actives have a fitted effect of over 60% in size
Sequence (P33261 whole entry, looked up): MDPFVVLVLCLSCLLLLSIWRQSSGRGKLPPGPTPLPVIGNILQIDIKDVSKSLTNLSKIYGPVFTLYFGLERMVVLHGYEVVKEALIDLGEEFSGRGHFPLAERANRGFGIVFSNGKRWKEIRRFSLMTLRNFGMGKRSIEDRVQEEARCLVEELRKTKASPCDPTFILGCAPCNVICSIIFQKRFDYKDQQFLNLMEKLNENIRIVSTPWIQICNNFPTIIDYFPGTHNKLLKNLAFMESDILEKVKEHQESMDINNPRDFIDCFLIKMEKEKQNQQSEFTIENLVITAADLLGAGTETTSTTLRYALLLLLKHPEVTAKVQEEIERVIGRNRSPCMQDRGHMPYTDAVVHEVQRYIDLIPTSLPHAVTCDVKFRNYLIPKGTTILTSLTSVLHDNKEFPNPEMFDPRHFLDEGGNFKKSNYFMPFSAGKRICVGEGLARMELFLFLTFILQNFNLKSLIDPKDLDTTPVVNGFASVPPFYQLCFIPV
Summary of the method: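 In 50mM KPO4, the reaction held 5nM enzyme and KM-level (10uM) Luciferin-H EGE; it ran 60 min at 37C after NADPH regeneration and a 10 min compound preincubation. Luminescence values were scaled to 57uM ketoconazole as complete inhibition.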
Potency is the fitted concentration of half-maximal effect.

Potency, inactive:
CC(C)=CCC/C(C)=C/CO/N=C1/C[C@@H](O)[C@@H](O)[C@@H]2[C@@H]3C(=O)N(Cc4ccccc4)C(=O)[C@H]3CC[C@@H]12
CO[C@@H]1COC(=O)[C@H](Cc2ccccc2)NC(=O)C/C=C\[C@@H](C)[C@H](OC)COC(=O)[C@@H](C)NC(=O)C/C=C\[C@H]1C
CC(=O)OC[C@H]1O[C@@H](O/N=C2/[C@H]3O[C@@H]3[C@@H](O)[C@H]3[C@H]2CCn2c(=O)n(-c4ccccc4)c(=O)n23)[C@H](OC(C)=O)[C@@H](OC(C)=O)[C@@H]1OC(C)=O
C[C@H]1COC(=O)[C@H]2CCCN2C(=O)[C@@H](C)COC(=O)[C@H](Cc2ccccc2)NC1=O
CC(=O)OC[C@@H]1O[C@@H](O/N=C2/C[C@@H](O)[C@@H](O)[C@@H]3[C@@H]4C(=O)N(C(C)(C)C)C(=O)[C@H]4CC[C@H]23)[C@H](OC(C)=O)[C@H](OC(C)=O)[C@@H]1OC(C)=O
C#CCCCO/N=C1/C[C@@H](O)[C@@H](O)[C@@H]2[C@@H]3C(=O)N(Cc4ccccc4)C(=O)[C@H]3CC[C@@H]12
C[C@@H](c1ccccc1)N1C(=O)[C@H]2[C@@H]3[C@H](O)C=CC(=O)[C@H]3CC[C@H]2C1=O
Cc1ccc(S(=O)(=O)N[C@H]2COC(=O)C/C=C\[C@@H](C)[C@H](NS(=O)(=O)c3ccc(C)cc3)COC(=O)[C@H](C)NC(=O)C/C=C\[C@H]2C)cc1

Potency, active:
CO/N=C\[C@@H](NS(=O)(=O)c1ccc(C)cc1)[C@H](C)/C=C\CC(=O)OC 3.16 µM
